# Screen size: about 360,000 compounds; about 2,700 (0.75%) were called active. Rule as the data show it: active = inhibition above about 4.5%; inactive = the rest. The full list was thinned out, with actives kept by preference.
# System: Methionine sulfoxide reductase A (Bos taurus)
# Assay: inhibition of methionine sulfoxide reductase A – biochemical, absorbance, bovine, HTS, primary screen (AID 651718);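 also: 0% = vehicle wells with enzyme and 100% = reference inhibitor wells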
# Conditions: purified bovine MsrA, absorbance read-out; at 15.5 µM; stronger effect = higher value
row,Compound,inhibition
1,COC(=O)[C@H](CC(C)C)NS(=O)(=O)c1c(F)cccc1F,1.4% (inactive)
2,O=C(O)C(CCc1ccccn1)c1ccccc1 (stereo not drawn),-0.84% (inactive)
3,Cc1cc2nc3c(=O)[nH]c(=O)nc-3n(C[C@H](O)[C@H](O)[C@H](O)CO)c2cc1C,2.57% (inactive)
4,CCc1ccc(C2=CC(=O)CC(C)(C)C2=O)cc1,0.09% (inactive)
5,COc1ccc(/C=C2/CCCc3ccccc3C2=O)cc1,0.69% (inactive)
6,COc1ccc(-c2ccc(OC(=O)NC3CCS(=O)(=O)C3)cc2)cc1 (stereo not drawn),-0.4% (inactive)
7,Nc1ncnc2c1ncn2[C@@H]1O[C@H](C(=O)N[C@@H](CCc2ccccc2)C(=O)N2CCCN(Cc3cccs3)CC2)[C@@H](O)[C@H]1O,-0.82% (inactive)
8,Cc1c(C(=O)NNC(=O)c2ccncc2)oc2ccccc12,0.46% (inactive)
9,CC(=O)C1=C(O)C(=O)N(c2ccc(Br)cc2)C1c1ccc([N+](=O)[O-])cc1 (stereo not drawn),3.13% (inactive)
10,O=C(O)c1cccc(NC(=S)N/N=C/c2c[nH]c3ccccc23)c1,5.25% (active)
11,C/C(=N\Nc1ccccc1)c1cccs1,-0.47% (inactive)
12,CCn1ncc(Br)c1C(=O)Nc1cc(C)ccc1F,0.75% (inactive)
13,CCCCCCc1cc2cc(-c3nnc(-c4cccc(OC)c4)o3)c(=O)oc2cc1O,-0.59% (inactive)
14,CCN(CC)CC1(O)CCN(C(=O)c2ccc(Cl)c(Cl)c2)CC1,-0.14% (inactive)
15,COCCNC(=S)N(C)[C@H]1C[C@H]2c3[nH]c4ccccc4c3CCN2C[C@H]1[C@H](C)O,0.16% (inactive)
16,COc1ccc(C(=O)NNC(=O)c2cnccn2)cc1[N+](=O)[O-],3.54% (inactive)
17,O=C(Cc1c[nH]c2ccccc12)N/N=C/c1cccc(F)c1,0.41% (inactive)
18,O=C1Nc2ccccc2C1=NN=Cc1ccco1,0.16% (inactive)
19,O=C(Nc1cccc(F)c1)[C@@H]1CCCN1,0.99% (inactive)
20,Cc1nc2ccccc2n1C(=O)N1CCOCC1,-0.3% (inactive)
21,CCOc1cc(/C=C2\SC(N3CCCCC3)=NC2=O)ccc1O,4.93% (active)
22,CN(C)c1nc(N)nc(CSc2ccccn2)n1,0.24% (inactive)
23,Clc1cccc(-c2nc3nc4ccccc4nc3n2Cc2ccco2)c1,4.87% (active)
24,CCOC(=O)C/C(C)=N\Nc1ccc([N+](=O)[O-])cc1[N+](=O)[O-],12.8% (active)
25,Cc1oc2c(c1C(=O)N1CCOCC1)C(=O)c1ccccc1C2=O,14.1% (active)
26,O=c1[nH]c(-c2ccccc2)cn1C1CCN(Cc2ccc(-c3nc4ccc(F)cc4nc3-c3ccccc3)cc2)CC1,1.06% (inactive)
27,Oc1cccc(CCc2ccccn2)c1,-1% (inactive)
28,Cc1c(C=O)c2ccccn2c1C(=O)c1ccncc1,4.76% (active)
